Test results reported in PubChem BioAssay AID1159580 (chemical genetic matrix, 2015).
Hit rate of the full screen: of about 5,500 compounds, about 2,000 (36%) were called active. Roughly 18% stayed inconclusive and do not appear here. Rule as the data show it: active = normalized growth mostly below about 0.91 (no sharp cut-off); inconclusive = no clear call, values can overlap the other calls; inactive = mostly above about 0.92. Some of the results follow.

Test: chemical genetic growth profiling, strain panel (AID 1159580);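 also: tested at 20 µM; growth read once vehicle control cultures reached saturation at 30 °C; 1 = growth at the plate median or of vehicle wells; lower values mean less growth of the strain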
Details: growth OD

Measured: normalized growth

Cc1onc(-c2ccccc2)c1-c1ccc(S(N)(=O)=O)cc1
inactive: S. cerevisiae deletion strains, locus YJR043C, strain POL32, stronger effect = lower value 0.993 | S. cerevisiae deletion strains, locus YJR075W, strain HOC1, stronger effect = lower value 1 | S. cerevisiae deletion strains, locus YKL009W, strain mrt4, stronger effect = lower value 0.993 | S. cerevisiae deletion strains, locus YKL068W, stronger effect = lower value 1 | S. cerevisiae deletion strains, locus YKL085W, strain MDH1 (second series), stronger effect = lower value 0.996 | S. cerevisiae deletion strains, locus YKL085W, strain MDH1, stronger effect = lower value 0.996 | S. cerevisiae deletion strains, locus YKL160W, strain elf1, stronger effect = lower value 1 | S. cerevisiae deletion strains, locus YKL190W, strain CNB1, stronger effect = lower value 1.01 | S. cerevisiae deletion strains, locus YKR001C, strain vps1, stronger effect = lower value 0.991 | S. cerevisiae deletion strains, locus YKR026C, strain gcn3, stronger effect = lower value 0.987 | S. cerevisiae deletion strains, locus YKR091W, strain srl3, stronger effect = lower value 0.999 | S. cerevisiae deletion strains, locus YLL001W, strain dnm1, stronger effect = lower value 0.994 | S. cerevisiae deletion strains, locus YLL026W, stronger effect = lower value 0.999 | S. cerevisiae deletion strains, locus YLL041C, strain sdh2, stronger effect = lower value 1 | S. cerevisiae deletion strains, locus YLR027C, strain aat2, stronger effect = lower value 1.01 | S. cerevisiae deletion strains, locus YLR039C, strain RIC1, stronger effect = lower value 1 | S. cerevisiae deletion strains, locus YLR058C, strain SHM2, stronger effect = lower value 1.01 | S. cerevisiae deletion strains, locus YLR102C, strain apc9, stronger effect = lower value 0.998 | S. cerevisiae deletion strains, locus YLR221C, strain rsa3, stronger effect = lower value 0.995 | S. cerevisiae deletion strains, locus YLR258W, strain gsy2, stronger effect = lower value 1.01 | S. cerevisiae deletion strains, locus YLR262C, strain YPT6 (second series), stronger effect = lower value 1.01 | S. cerevisiae deletion strains, locus YLR262C, strain YPT6, stronger effect = lower value 0.986 | S. cerevisiae deletion strains, locus YLR268W, strain sec22, stronger effect = lower value 0.99 | S. cerevisiae deletion strains, locus YLR320W, strain mms22, stronger effect = lower value 1 | S. cerevisiae deletion strains, locus YLR330W, strain CHS5, stronger effect = lower value 1.01 | S. cerevisiae deletion strains, locus YLR342W, strain FKS1 (second series), stronger effect = lower value 1 | S. cerevisiae deletion strains, locus YLR342W, strain FKS1, stronger effect = lower value 1 | S. cerevisiae deletion strains, locus YLR357W, strain rsc2, stronger effect = lower value 1.03 | S. cerevisiae deletion strains, locus YLR370C, strain arc18, stronger effect = lower value 0.999 | S. cerevisiae deletion strains, locus YLR371W, strain rom2, stronger effect = lower value 0.998 | S. cerevisiae deletion strains, locus YLR384C, strain iki3, stronger effect = lower value 1.01 | S. cerevisiae deletion strains, locus YLR418C, strain cdc73, stronger effect = lower value 0.963 | S. cerevisiae deletion strains, locus YML016C, strain PPZ1, stronger effect = lower value 1 | S. cerevisiae deletion strains, locus YML032C, strain rad52, stronger effect = lower value 0.996 | S. cerevisiae deletion strains, locus YML120C, strain ndi1, stronger effect = lower value 0.992 | S. cerevisiae deletion strains, locus YML124C, strain tub3, stronger effect = lower value 0.996 | S. cerevisiae deletion strains, locus YMR058W, strain fet3, stronger effect = lower value 1 | S. cerevisiae deletion strains, locus YMR078C, strain ctf18, stronger effect = lower value 1 | S. cerevisiae deletion strains, locus YMR125W, strain sto1, stronger effect = lower value 0.988 | S. cerevisiae deletion strains, locus YMR129W, stronger effect = lower value 0.967 | S. cerevisiae deletion strains, locus YMR205C, strain PFK2, stronger effect = lower value 1 | S. cerevisiae deletion strains, locus YMR223W, strain ubp8, stronger effect = lower value 0.997 | S. cerevisiae deletion strains, locus YMR231W, strain pep5, stronger effect = lower value 1 | S. cerevisiae deletion strains, locus YMR263W, strain SAP30, stronger effect = lower value 1 | S. cerevisiae deletion strains, locus YMR307W, strain GAS1, stronger effect = lower value 0.977 | S. cerevisiae deletion strains, locus YNL067W, strain RPL9B, stronger effect = lower value 1 | S. cerevisiae deletion strains, locus YNL071W, strain lat1, stronger effect = lower value 1.01 | S. cerevisiae deletion strains, locus YNL128W, strain TEP1, stronger effect = lower value 1.01 | S. cerevisiae deletion strains, locus YNL153C, strain GIM3, stronger effect = lower value 1 | S. cerevisiae deletion strains, locus YNL209W, strain ssb2, stronger effect = lower value 0.994 | S. cerevisiae deletion strains, locus YNL233W, strain BNI4, stronger effect = lower value 1.01 | S. cerevisiae deletion strains, locus YNL248C, strain rpa49, stronger effect = lower value 1 | S. cerevisiae deletion strains, locus YNL250W, strain rad50, stronger effect = lower value 0.991 | S. cerevisiae deletion strains, locus YNL271C, strain bni1, stronger effect = lower value 1.01 | S. cerevisiae deletion strains, locus YNL298W, strain CLA4, stronger effect = lower value 0.989 | S. cerevisiae deletion strains, locus YNL307C, strain MCK1, stronger effect = lower value 0.998 | S. cerevisiae deletion strains, locus YNL322C, strain KRE1 (second series), stronger effect = lower value 1.02 | S. cerevisiae deletion strains, locus YNL322C, strain KRE1, stronger effect = lower value 1.01 | S. cerevisiae deletion strains, locus YNR049C, strain mso1, stronger effect = lower value 1 | S. cerevisiae deletion strains, locus YNR052C, strain pop2, stronger effect = lower value 1 | S. cerevisiae deletion strains, locus YOL006C, strain TOP1, stronger effect = lower value 0.992 | S. cerevisiae deletion strains, locus YOL012C, strain htz1 0.783 | S. cerevisiae deletion strains, locus YOL147C, strain pex11, stronger effect = lower value 0.997 | S. cerevisiae deletion strains, locus YOR001W, strain rrp6, stronger effect = lower value 1 | S. cerevisiae deletion strains, locus YOR061W, strain CKA2, stronger effect = lower value 0.998 | S. cerevisiae deletion strains, locus YOR069W, strain VPS5, stronger effect = lower value 1 | S. cerevisiae deletion strains, locus YOR070C, strain gyp1, stronger effect = lower value 0.993 | S. cerevisiae deletion strains, locus YOR080W, strain dia2, stronger effect = lower value 0.998 | S. cerevisiae deletion strains, locus YOR083W, strain WHI5, stronger effect = lower value 0.997 | S. cerevisiae deletion strains, locus YOR106W, strain vam3, stronger effect = lower value 1.01 | S. cerevisiae deletion strains, locus YOR136W, strain idh2, stronger effect = lower value 0.992 | S. cerevisiae deletion strains, locus YOR144C, strain elg1, stronger effect = lower value 1 | S. cerevisiae deletion strains, locus YOR184W, strain ser1, stronger effect = lower value 0.992 | S. cerevisiae deletion strains, locus YOR265W, strain rbl2, stronger effect = lower value 1 | S. cerevisiae deletion strains, locus YOR270C, strain vph1, stronger effect = lower value 1.01 | S. cerevisiae deletion strains, locus YOR290C, strain snf2, stronger effect = lower value 1.01 | S. cerevisiae deletion strains, locus YOR316C, strain cot1, stronger effect = lower value 0.991 | S. cerevisiae deletion strains, locus YPL051W, strain arl3, stronger effect = lower value 1.01 | S. cerevisiae deletion strains, locus YPL055C, strain LGE1, stronger effect = lower value 1.01 | S. cerevisiae deletion strains, locus YPL078C, strain atp4, stronger effect = lower value 0.996 | S. cerevisiae deletion strains, locus YPL106C, strain sse1, stronger effect = lower value 0.984 | S. cerevisiae deletion strains, locus YPL240C, strain hsp82, stronger effect = lower value 0.991 | S. cerevisiae deletion strains, locus YPL241C, strain CIN2, stronger effect = lower value 1 | S. cerevisiae deletion strains, locus YPR119W, strain clb2, stronger effect = lower value 1 | S. cerevisiae deletion strains, locus YPR141C, strain kar3, stronger effect = lower value 0.996 | S. cerevisiae deletion strains, locus YPR163C, strain tif3, stronger effect = lower value 0.991 | S. cerevisiae deletion strains, locus YPR167C, strain met16, stronger effect = lower value 0.995 | S. cerevisiae deletion strains, strain wtn01, stronger effect = lower value 0.985 | S. cerevisiae strains, strain wild type, stronger effect = lower value 0.999
